# Compounds without any hit were thinned out: in the full panel of roughly 83,000, 20% have a hit.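 In brief: 96-well plates, 48 h treatment, single concentration, percent growth endpoint.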 Values without a mark were called inactive. Calls of active or inactive are those of the source. The calls were made as follows: active = growth percent below 10; inactive = the rest.
# System: SN12C renal
# Assay: NCI-60 one-dose screen, 48 h (100 = growth as untreated, 0 = no growth, -100 = all killed)
# Details: 10 µM unless noted
row,Compound,growth
1,CCCCCCC1N=C(N)N=C(N)N1c1cccc(Cl)c1 (configuration not stated),26.8%
2,O=C(O)c1cc2c(s1)C(=O)c1sccc1C2=O,-46.9% (active)
3,N#CCc1cccc2ccccc12,110%
4,COC(=O)C(=[N+]=[N-])C(=O)c1ccc([N+](=O)[O-])o1,90.9%
5,O=C(Nc1cccc(C(F)(F)F)c1)Oc1ccc(Cl)c2cccnc12,33.1%
6,CCOc1ccc(C(CN2CCOCC2)C(C)=O)cc1OC (configuration not stated),86.6%
7,COc1ccc2c(c1)c(CC(=O)O)c(C)n2C(=O)c1ccc(Cl)cc1,97.4%
8,CC(C)N=C(N)/N=C(\N)Nc1ccc2ccc3ccccc3c2c1,-84.6% (active)
9,CCc1cnc2ccccc2c1/C=C/c1ccc(N(C)C)cc1,52.3%
10,NC(=S)N/N=C\c1nccc2c(C(F)(F)F)cccc12,17.2%
11,CCC(=O)c1cc([N+](=O)[O-])c(Br)s1,103%
12,O=C1/C(=C/c2ccccc2)CCC/C1=C\c1ccccc1,93.2%
13,COc1cc(NCc2ccc3nc(N)nc(N)c3c2C)cc(OC)c1OC (tested in a mixture with another compound),44.7%
14,CCOc1cc(F)c([N+](=O)[O-])cc1[N+](=O)[O-],90.5%
15,CC/C(=C(/CC)c1ccc(O)cc1)c1ccc(O)cc1,76%
16,CC(C)c1ccc(C(=O)OC2CCCC2)cc1,97.5%
17,O=C(CBr)c1ccc(OC(=O)c2ccccc2)cc1,103%

# From PubChem BioAssay (NCI)
